Fam108B counter: counter-screen for RBBP9 inhibitors: inhibitors of mouse Fam108B | recombinant Fam108B, FP-Rh probe fluorescence polarization | inhibition, % at 9.51 µM | hit rate 0.33% among 300,000 | AID 1947;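 active means inhibition above the screen mean inhibition plus 3 SD, computed separately per campaign, cut at about 18% in these data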;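 further: inhibitors lower polarization as less probe binds the enzyme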
PAFAH1B2 inh: inhibitors of human PAFAH1B2; recombinant PAFAH1B2, FP-rhodamine activity probe, fluorescence polarization; inhibition, % at 3.39 µM; hit rate 1.2% among 340,000; AID 492953;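 active means inhibition above the mean of all tested compounds plus 3 SD, cut at about 24% in these data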;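 further: 0% = enzyme with DMSO and 100% = wells lacking PAFAH1B2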
Target sequence (P68402 whole entry, looked up): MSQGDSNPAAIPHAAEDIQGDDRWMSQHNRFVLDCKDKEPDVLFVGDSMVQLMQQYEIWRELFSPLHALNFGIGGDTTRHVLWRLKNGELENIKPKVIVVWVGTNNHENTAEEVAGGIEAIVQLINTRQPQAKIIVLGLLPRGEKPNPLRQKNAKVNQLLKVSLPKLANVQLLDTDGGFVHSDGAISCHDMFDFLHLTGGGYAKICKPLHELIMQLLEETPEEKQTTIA
PME-1 primary: PME-1 (human) inhibition; inhibition, % at 5.9 µM; hit rate 0.53% among 320,000; recombinant PME-1, FP-Rh probe fluorescence polarization;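 active means inhibition above the campaign mean of all compounds plus 3 SD, cut at about 26% in these data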;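 further: competitive labeling of PME-1 active site by serine hydrolase directed probe; 0% = PME-1 with DMSO and 100% = wells lacking PME-1 enzyme; inhibitors block probe labeling so polarization falls and inhibition rises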
PAFAH1B3 inh: inhibitors of human PAFAH1B3. recombinant PAFAH1B3, FP-rhodamine probe, fluorescence polarization. inhibition, % at 3.39 µM. hit rate 0.28% among 340,000;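 active means inhibition above the screen-wide average of all tested compounds plus 3 SD, cut at about 25% in these data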;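 further: 0% = enzyme with DMSO only and 100% = wells lacking PAFAH1B3 protein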
Target sequence (Q15102 whole entry, looked up): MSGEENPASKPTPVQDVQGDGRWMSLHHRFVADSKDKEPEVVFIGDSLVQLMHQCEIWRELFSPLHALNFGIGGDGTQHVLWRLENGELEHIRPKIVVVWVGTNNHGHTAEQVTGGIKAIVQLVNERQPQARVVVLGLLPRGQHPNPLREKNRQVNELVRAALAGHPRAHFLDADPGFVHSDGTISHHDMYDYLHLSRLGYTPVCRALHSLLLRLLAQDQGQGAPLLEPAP
PAFAH2 inh: inhibitors of human PAFAH2; Q99487; recombinant PAFAH2, FP-rhodamine activity probe, fluorescence polarization; inhibition, % at 3.39 µM; hit rate 0.99% among 340,000;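 active means inhibition above the mean over all tested compounds plus 3 SD, cut at about 30% in these data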;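 further: inhibitors block probe labeling of enzyme so polarization drops; 0% = enzyme with DMSO and 100% = wells lacking PAFAH2 protein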
pPAFAH FP inh: inhibitors of human plasma PAF acetylhydrolase (pPAFAH). recombinant pPAFAH, FP-rhodamine probe fluorescence polarization. AID 463082. inhibition, % at 3.39 µM. hit rate 1.5% among 330,000;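 active means inhibition above the mean inhibition across the screen plus 3 SD, cut at about 25% in these data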;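 further: inhibitors block binding of the rhodamine activity-based probe so polarization drops; 0% = enzyme with DMSO and 100% = wells lacking pPAFAH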
Fam108b inh conf: confirmation of mouse Fam108b serine hydrolase inhibitors | shares compounds with Fam108B counter | recombinant Fam108b, FP-Rh probe fluorescence polarization | inhibition, % at 9.51 µM | hit rate 44% among 930 | AID 1978;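 active means inhibition above a limit from the primary screen, the mean over all compounds plus 3 SD, cut at about 19% in these data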;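 further: 0% = median of active Fam108b wells and 100% = catalytically dead S170A mutant; inhibitors free the probe so polarization falls as inhibition rises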
Fam108b ABPP HTS: inhibits mouse Fam108b in gel-based ABPP; recombinant Fam108b, fluorophosphonate probe; inhibition, % at 20 µM; hit rate 44% among 260; AID 588649; shares compounds with Fam108B counter; in the data active means inhibition above about 40%
* hit, by the source's call; / = not tested or not shown. Rows were chosen to be rich in hits. Some 2.8% of all compounds tested hit in one or more screens of this group.

SMILES	Fam108B counter	PAFAH1B2 inh	PME-1 primary	PAFAH1B3 inh	PAFAH2 inh	pPAFAH FP inh	Fam108b inh conf	others
CCC(=O)NC(c1ccccc1Cl)c1c(O)ccc2ccccc12 (centres undefined)	18*	4	47*	7	10	-8	1
Nc1[nH]n(-c2ccccc2)c(=O)c1N=Nc1ccc2ncsc2c1	20*	6	36*	3	8	16	8
CCN(CC)CCNC(=O)c1cn(CC)c2ccc(S(=O)(=O)N(C)C3CCCCC3)cc2c1=O	-3	7	22	1	-2	1	/
CCn1c(CSc2nnc(-c3ccncc3)n2C)nc2cc(C(=O)O)ccc21	29*	37*	40*	36*	49*	26*	37*	Fam108b ABPP HTS=15
O=C(COC(=O)c1ccccc1C(=O)OCC(=O)NCCc1c[nH]c2ccccc12)NCCc1c[nH]c2ccccc12	19*	5	9	5	0	20	11
CCOc1ccc(NS(=O)(=O)c2ccc(NC(=O)c3ccccc3C(=O)O)cc2)cc1	3	6	-5	4	3	23	/
Cc1ccc(S(=O)(=O)Nc2ccccc2C(=O)Nc2nc(-c3ccc(F)cc3)cs2)cc1	24*	2	6	-2	0	25*	97*	Fam108b ABPP HTS=65*
CCOc1ccc(S(=O)(=O)NCCC(=O)NC2CCC(C)CC2)cc1 (centres undefined)	/	5	/	9	1	5	/
O=C(O)c1cccc(-n2cccc2/C=C/[N+](=O)[O-])c1	25*	6	-13	19	25	29*	1
CC1CCCC(CC(N)=O)CC1 (centres undefined)	/	0	/	0	-1	/	/
Cc1ccc2c(c1C)NC(C(=O)O)C1CC=CC21 (centres undefined)	23*	9	-3	12	44*	65*	8
COc1ccc(NC(=S)NNc2ccc([N+](=O)[O-])cc2S(=O)(=O)Nc2ccc(C)cc2C)cc1	32*	7	22	7	2	9	11
CCOC(=O)c1c(C)[nH]c(C2=NNC(=Nc3cccc(Cl)c3)SC2)c1C	22*	/	34*	/	/	14	-4
CCOC(=O)C1CCN(C(=O)Nc2ccc3nc(-c4ccco4)c(-c4ccco4)nc3c2)CC1	34*	11	11	13	21	60*	40*	Fam108b ABPP HTS=0
COc1ccccc1C(=O)NC1CCN(C(=O)Nc2ccc(F)cc2)CC1	4	-3	-3	-3	-5	-6	/
COc1ccccc1NC(=O)N1CCc2[nH]c3ccc(F)cc3c2C1	21*	3	6	5	4	3	-6
O=C1C2C3C=CC(C3)C2C(=O)N1CNc1ccc(O)cc1 (centres undefined)	33*	/	44*	/	/	23	12
Cc1ccc(C)c(S(=O)(=O)Nc2cc(SCC(=O)O)c(O)c3ccccc23)c1	29*	72*	28*	51*	34*	12	-10
COc1ccc(-c2nc(SCC(=O)NCc3ccco3)c(-c3ccccc3)[nH]2)cc1OC	20*	5	7	3	3	8	-3
c1ccc(-c2csc3ncnc(NCCN4CCOCC4)c23)cc1	2	4	-2	-8	2	5	/
Cc1cccc2cc3c(N)c(C(=O)Nc4ccc(N5CCOCC5)cc4)sc3nc12	20*	9	21	2	9	11	2
CC(=O)c1cccc(NS(=O)(=O)c2ccc(N/C=C\C(=O)c3ccc(F)cc3)cc2)c1	22*	0	-15	0	0	-6	-6
COc1ccc(Nc2sc(C(=O)Nc3cccc(Cl)c3)c(N)c2C(=O)Nc2ccccc2OC)cc1	51*	/	30*	/	/	3	6
COc1ccc(Cl)cc1C(=O)OCC(=O)c1ccc[nH]1	/	0	5	7	0	-2	/
CC1(C)Cc2ccccc2C(NNC(=O)c2ccc(Br)o2)=N1	-2	-3	6	-7	-6	-1	/
SMILES	Fam108B counter	PAFAH1B2 inh	PME-1 primary	PAFAH1B3 inh	PAFAH2 inh	pPAFAH FP inh	Fam108b inh conf	others
COC(=O)C1CCN(C(=O)C2CCC(=O)N(CCc3cccc(F)c3)C2)CC1 (centres undefined)	2	4	3	8	0	2	/
COc1ccc(C2=CC3=C(Br)C(=O)C(C)(O)C(=O)C3=CO2)cc1 (centres undefined)	4	8	4	13	8	15	/
CCCOC(=O)C1=C(C)N(C)C(=O)NC1c1cc2c(cc1Br)OCO2 (centres undefined)	1	1	4	2	-4	5	/
CSc1nc(NCCOCCO)c2sc3nc(-c4ccco4)c4c(c3c2n1)CCC4	29*	2	-5	12	8	29*	5
CC1=NN(c2ccc(Cl)cc2)C(=O)C1C(c1cccc(O)c1)c1c(C)[nH]n(-c2ccc(Cl)cc2)c1=O (centres undefined)	31*	7	17	16	20	-3	17
O=C(C1CCN(S(=O)(=O)c2ccccc2F)CC1)N1CCN(Cc2ccc3c(c2)OCO3)CC1	/	4	5	7	2	-1	/
O=C(COc1ccccc1Br)Nc1ccc2c(c1)OCCCO2	-1	3	-6	8	4	-4	/
Oc1ccc(/C=N/Nc2nc(-c3cccnc3)nc3ccccc23)c(O)c1	52*	3	52*	25	-3	25*	2
O=C(O)CCCC(=O)Nc1ccc(Br)cc1	1	5	-4	7	4	-1	/
Cc1ccc(S(=O)(=O)/N=C2/C=C(Sc3ncn[nH]3)C(=O)c3ccccc32)cc1	80*	51*	46*	48*	75*	9	65*
Cc1cc(C)nc(SCc2ccc(C(=O)NN=Cc3cccc(O)c3O)cc2)n1	/	/	/	/	/	/	/	Fam108b ABPP HTS=90*
O=C(NC12CC3CC(CC(C3)C1)C2)c1cccnc1	-3	8	-1	-2	1	2	/
CN(C)/C=C/c1onc(-c2c(Cl)cccc2Cl)c1C#N	5	2	-6	7	-1	-7	/
O=C(Nc1ccc(-c2csc(Nc3cccc(C(F)(F)F)c3)n2)cc1)c1cc([N+](=O)[O-])cc(C(F)(F)F)c1	41*	24	1	27*	48*	-1	11
CC1CCCN(S(=O)(=O)c2ccc(C(=O)Nc3ccccc3-c3nc4ccccc4[nH]3)cc2)C1 (centres undefined)	-33	-8	-10	-4	-20	3	/

High-throughput results as filed in PubChem.
